PLK1 PBD inh – inhibitors of human PLK1 polo-box domain binding; Plk1 PBD binding of FITC phosphopeptide, fluorescence polarization; Potency, µM, inactives show max response, negative = inhibition, usual class: inhibitors; 360,000 tested, 2.8% active; AID 720504; further: series mostly up to about 57 µM; nearly all actives have a fitted effect of over 65% in size
Gal4-VP16 FLuc – counter-screen for ROR gamma inhibitors: Gal4-VP16 reporter; 310,000 tested, 3.5% active; Potency, µM (titrated, usually from 53.6 µM), for inactives: at the top dose activity, negative = inhibition, most hits filed as inhibitors; Drosophila S2 Gal4-VP16 UAS-luciferase, luminescence, 20 h; AID 2546;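 further: Gal4-VP16 expression switched on by copper sulfate through the metallothionein promoter; nearly all actives have a fitted effect of over 50% in size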
ALDH1A1 inh – ALDH1A1 (human) enzyme inhibition; Potency, µM (doses to about 75.3 µM), without a hit: at the highest dose activity, negative = inhibition, hits mostly inhibitors; Purified ALDH1A1, NADH fluorescence, propionaldehyde substrate; 220,000 tested, 7.3% active; active means well fitted inhibition curve with a large enough effect, not every such curve was filed as active; inconclusive means small, poorly fitted or top-dose-only effect, or another doubt; inactive means no such curve, though single readings can be large or run the other way;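 further: plate controls were no enzyme wells and a reference inhibitor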
Target sequence (P00352 whole entry, looked up): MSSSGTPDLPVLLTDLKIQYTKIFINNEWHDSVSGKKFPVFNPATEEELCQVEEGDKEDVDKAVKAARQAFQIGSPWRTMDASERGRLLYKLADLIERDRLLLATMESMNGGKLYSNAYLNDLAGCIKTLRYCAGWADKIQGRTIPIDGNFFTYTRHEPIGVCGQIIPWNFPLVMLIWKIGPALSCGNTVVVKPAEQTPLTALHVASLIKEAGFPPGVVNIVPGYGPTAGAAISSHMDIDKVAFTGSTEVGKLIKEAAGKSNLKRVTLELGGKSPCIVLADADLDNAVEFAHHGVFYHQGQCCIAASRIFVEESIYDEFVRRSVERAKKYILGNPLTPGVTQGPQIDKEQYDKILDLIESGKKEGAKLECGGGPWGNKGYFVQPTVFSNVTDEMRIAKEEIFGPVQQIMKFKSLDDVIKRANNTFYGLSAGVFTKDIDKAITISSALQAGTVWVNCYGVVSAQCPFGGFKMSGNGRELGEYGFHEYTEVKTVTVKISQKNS
RORg inh – ROR gamma (mouse) transcription inhibition | Drosophila S2 Gal4-RORgamma UAS-luciferase reporter, 20 h | AID 2551 | Potency, µM (top dose mostly 53.6 µM), for the others: at the highest dose activity change, negative = inhibition, most hits filed as inhibitors | 310,000 tested, 5.4% active; further: nearly all actives have a fitted effect of over 60% in size
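Drosophila Schneider cells stably carrying a metallothionein-driven Gal4 DBD–ROR gamma fusion and a UAS-Photinus luciferase reporter were exposed to compound for 1 hr, then induced with copper sulfate (700 uM final) for 20 hr at ambient temperature before luminescence reading.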
Sfp inh – inhibitors of Bacillus subtilis Sfp phosphopantetheinyl transferase. Q9F4F7. Biochemical Sfp PPTase activity, qHTS. Potency, µM, for inactives: largest response in the series, negative = inhibition, actives largely listed as inhibitors. 310,000 tested, 3.5% active. AID 1490;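 further: the enzyme is Sfp with the accession as filed and its product quenches rhodamine fluorescence; 0% = enzyme reaction without inhibitor and -100% = no enzyme wells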
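Compounds were incubated with enzyme (final 15 nM) for 15 min at room temperature before substrate addition started the reaction. Fluorescence at 525 nm excitation, 598 nm emission was recorded immediately and after 30 minutes.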
* hit, by the source's call; ? = inconclusive; nt = no result shown; [ ] = dose if it differs, or a comment. This is a sample that favours compounds with a hit; in the whole collection about 12% have one here. Unless noted, the call rests on the fitted dose curve; in most records, active means well fitted curve in the direction sought with a large enough effect; inconclusive means small, poorly fitted or top-dose-only effect, or another doubt; inactive means no such curve, though single readings can be large; an effect the other way counts as inactive or inconclusive. Unless noted, on the % scale 0 is the no-effect control and ±100 the full control effect; potency means the concentration at half of the fitted maximal effect.

SMILES	PLK1 PBD inh	Gal4-VP16 FLuc	ALDH1A1 inh	RORg inh	Sfp inh
Nc1nonc1-c1nc2ccccc2n1Cc1ccc(F)cc1Cl	-18%	?	-4%	16µM*	14%
Cc1nc2cc(-c3ccccc3)sc2c(=O)n1N	1%	1.6µM*	-1%	0.71µM*	10%
O=C(O)c1cc(-c2cc(C(=O)O)c3ccccc3n2)nc2ccccc12	nt	1%	nt	2%	4%
CCOc1ccc(N2C(=O)CC(NCCNc3ccc(C(=O)c4cccs4)cc3)C2=O)cc1 (configuration not stated)	-1%	-7%	22µM*	?	8%
O=C(N/N=C/c1cc([N+](=O)[O-])ccc1O)c1cc(-c2ccccc2)nc2ccccc12	-3%	4µM*	?	3.2µM*	?
COc1ccc(/C=C2/NC(=O)N(Cc3ccccc3F)C2=O)cc1OC	5%	-11%	?	-17%	14%
O=C(c1cc(C(F)(F)F)cc(C(F)(F)F)c1)N1CCC2(CCCN(c3ccncc3)C2)CC1	nt	11%	16%	4%	8%
O=c1/c(=C/c2ccc(O)cc2)sc2nc3cc(Br)cnc3n12	nt	-17%	20µM*	-2%	?
COc1ccc(Cl)cc1NC(=O)COC(=O)/C=C/c1c(C)nn(C2CCS(=O)(=O)C2)c1Cl (configuration not stated)	1%	-27%	25µM*	?	-2%
O=C(c1cccnc1)N1CCN(Cc2cccc(F)c2)CC1	-3%	-1%	?	-7%	79µM*
Cc1cccc(CNC(=O)c2ccc(NC(=O)C3=CSCCO3)cc2)c1	27µM*	-12%	nt	10%	16%
Cn1c(=O)c2[nH]c(/N=N\N3CCN(CCO)CC3)nc2n(C)c1=O	nt	nt	2%[13.5 µM]	nt	nt
CN(C(=O)c1cc2ccccc2o1)c1c(N)n(Cc2ccccc2)c(=O)[nH]c1=O	-19%	nt	nt	nt	nt
Cc1cc(C)c(C#N)c(SCC(=O)CC(=O)OC(C)C)n1	-14%	-4%	17%	1%	1%
COc1ccccc1NC(=O)CSC(N)=O	-24%	-7%	1.6µM*	-30%	45µM*
O=C(c1ccccc1)c1ccc2n1CC[C@H]2C(=O)O	nt	15%[17 µM]	-4%[20.9 µM]	10%[2.98 µM]	26%
CSc1nc(-c2ccccc2)nc(NC(=O)c2ccccc2)c1C(C)=O	-10%	-15%	5%	15%	4%
Cc1ccccc1OCCn1cnc2cc([N+](=O)[O-])ccc2c1=O	1%	-13%	?	5%	2%
N#CC1=C(N)NC(SCc2ccc(Cl)cc2)=C(C#N)C12CCCCC2	-22%	-18%	13µM*	?	5%
COc1cccc(C(=O)/C=C/c2ccc(OCC#N)c(OC)c2)c1	-1%	?	8.9µM*	?	-10%
Cc1sccc1/C=N/NC(=O)c1cccc2ccccc12	-4%	?	5%	11µM*	13%
CCNc1ncc2nc(-c3ccc(OC)cc3)c(=O)n(-c3ccc(OC)cc3)c2n1	nt	-3%	?	-31%	12%
COc1ccc(C)cc1NC(=O)C(NCC1CCCO1)c1ccccc1 (configuration not stated)	-23%	2%	18µM*	8%	-1%
O=S1(=O)CC(N2CCC(Cc3ccccc3)CC2)CN1CCc1ccccc1 (configuration not stated)	-9%	nt	nt	nt	nt
Cc1ccc(/C=N/Nc2nncn2N)cc1	1%	13µM*	nt	?	40µM*
SMILES	PLK1 PBD inh	Gal4-VP16 FLuc	ALDH1A1 inh	RORg inh	Sfp inh
O=C(O)CSc1cc(NS(=O)(=O)c2ccc(Br)cc2)c2ccccc2c1O	4.7µM*	-20%	nt	-39%	40µM*
O=C1N/C(=N/Nc2ccccc2)S/C1=C\c1ccccc1	21µM*	-24%	5.6µM*	-42%	25µM*
C/C=C/C(=O)[C@@H](C)[C@@H](/C=C/C[Si](C)(C)C)C(C)C	nt	-2%	nt	1%	0%
COc1ccc(N/N=C(C)/C(=N/O)C(=O)Nc2ccccc2)cc1	-24%	6%	14µM*	7%	4%
Cc1nc2nc(-c3ccc(F)cc3)cn2nc1C	-23%	?	nt	?	9%
c1cnc2c(-c3nccc4c3[nH]c3ccccc34)cccc2c1	nt	-5%	-4%	7%	3%
